Laboratory results: PubChem BioAssay (NCATS)
Inconclusive results are not listed. Calls of active or inactive are those of the source. Calls follow the shape of the full dose curve; tested in HEK293 reporter line.

What was measured:
[1] = qHTS for Inhibitors of the Functional Ribonucleoprotein Complex (vRNP) of Lassa (LASV) Arenavirus: LASV Primary Screen - GLuc reporter signal (AID 1347082); also: nearly all actives have a fitted effect of over 60% in size
[2] = qHTS for Inhibitors of the Functional Ribonucleoprotein Complex (vRNP) of Lassa (LASV) Arenavirus: Viability assay - alamar blue signal for LASV Primary Screen (AID 1347083); also: nearly all actives have a fitted effect of over 80% in size
[3] = qHTS for Inhibitors of the Functional Ribonucleoprotein Complex (vRNP) of Lymphocytic Choriomeningitis Arenaviruses (LCMV): Viability assay - alamar blue signal for LCMV Primary Screen (AID 1347085); also: nearly all actives have a fitted effect of over 80% in size

Measured: Potency
Also: series mostly up to about 57 µM.

Cc1oc(=O)oc1COC(=O)[C@@H]1N2C(=O)[C@@H](NC(=O)[C@H](N)c3ccccc3)[C@H]2SC1(C)C
inactive: [1] | [2] | [3]

CC[N+](CC)(CCNC(=O)C(=O)NCC[N+](CC)(CC)Cc1ccccc1Cl)Cc1ccccc1Cl
inactive: [1] | [2] | [3]

Cc1ncc(CO)c(CO)c1O
inactive: [1] | [2] | [3]

CC(=O)N(c1onc(C)c1C)S(=O)(=O)c1ccc(N)cc1
inactive: [1] | [2] | [3]

O=C(O)/C=C(\CC(=O)O)C(=O)O
inactive: [1] | [2] | [3]

O=C(O)CCCCC1CCSS1 (centres undefined)
inactive: [1] | [2] | [3]

CC(=O)OC(C)OC(=O)C(C)c1ccc(-c2ccccc2)c(F)c1 (centres undefined)
inactive: [1] | [2] | [3]

CCC(Cc1c(I)cc(I)c(N)c1I)C(=O)O (centres undefined)
inactive: [1] | [2] | [3]

CCN1CC(CCN2CCOCC2)C(c2ccccc2)(c2ccccc2)C1=O (centres undefined)
inactive: [1] | [2] | [3]

CC(=O)OC(C)C[N+](C)(C)C (centres undefined)
inactive: [1] | [2] | [3]

O=c1c(-c2ccc(O)cc2)coc2cc(O)cc(O)c12
inactive: [1] | [2] | [3]

Cc1cc(O)c2c(O)c3c(O)cccc3cc2c1
inactive: [1] | [2] | [3]

CCCC(CCC)(C(=O)OCC)C(=O)OCC
inactive: [1] | [2] | [3]

CC1c2ccccc2CN1NC(=O)c1ccc(Cl)c(S(N)(=O)=O)c1 (centres undefined)
inactive: [1] | [2] | [3]

CC(=O)Nc1ccccc1
inactive: [1] | [2] | [3]

CC(C)(C)C1CCC(CC2=C(O)c3ccccc3C(=O)C2=O)CC1 (centres undefined)
inactive: [1] | [2] | [3]

NC(CS)C(=O)O (centres undefined)
inactive: [1] | [2] | [3]

CCc1cc(C(N)=S)ccn1
inactive: [1] | [2] | [3]
